Holding throughout (assay): qHTS profiling for inhibitors of Plasmodium falciparum proliferation (AID 504749); further: nearly all actives have a fitted effect of over 60% in size
Holding throughout (details): P. falciparum in erythrocytes, SYBR Green DNA, 72 h; series mostly up to 28.7 µM
Background: In qHTS, concentration-response curves come from the screen itself.

One assay deals with N140. The method, boiled down: (§1)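 Readout was DNA-dye fluorescence from lysed cultures, ex 485/em 535 nm. Parasitized red cells had grown 72 h with compound; data scaled between 0.29 uM artemisinin and DMSO wells and corrected using vehicle-only plates.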
A further assay deals with P93_24. An outline of the steps: as §1
For another assay, the system named is P94_40. An outline of the steps: as §1
The next assay has as its system PAD. The method, boiled down: as §1
The test system of a further assay is PC15. An outline of the steps:
as §1

The next assay has as its system PC26. An outline of the steps:
as §1

For a further assay, the system named is PC49. The method, boiled down:
as §1

The test system of another assay is SC27B. An outline of the steps:
as §1

The subject of another assay is TAB109. The method, boiled down:
as §1

Another assay has as its system TAB113. The method, boiled down: as §1

Results filed as inconclusive are left out. Activity calls are given as the source filed them. The call rests on the fitted dose curve; in most records, active means well fitted inhibition curve with a large enough effect; inconclusive means small, poorly fitted or top-dose-only effect; inactive means flat fitted curve, though single readings scatter.
Potency means the concentration at half of the fitted maximal effect.

`COC(F)(F)C(Cl)Cl`: the Potency result with N140, with P93_24, in the assay with P94_40, in the assay on PAD, in the assay with PC15 and in the assay with PC26 was “inactive” throughout. The Potency result in the assay with PC49, in the assay on SC27B, in the assay with TAB109 and in the assay on TAB113 was “inactive” throughout.
For `CC1(C)S[C@@H]2[C@H](NC(=O)[C@@H](NC(=O)N3CCNC3=O)c3ccccc3)C(=O)N2[C@H]1C(=O)O`, the Potency entry in the assay with N140, in the assay with P93_24, with P94_40, with PAD, with PC15 and with PC26 was “inactive” throughout. For the same compound, the Potency entry with PC49, in the assay with SC27B, with TAB109 and in the assay with TAB113 was “inactive” each time.
As for `CC(=O)Oc1c(C)cc(OCC(O)CNC(C)C)c(C)c1C` (stereo not drawn), the Potency entry in the assay on N140, in the assay with P93_24, in the assay on P94_40, in the assay on PAD, with PC15 and with PC26 was “inactive” throughout. Further, the Potency entry in the assay on PC49, in the assay on SC27B, in the assay with TAB109 and in the assay with TAB113 was “inactive” each time.
On to `Cc1ccccc1`, for which the Potency result in the assay with N140, in the assay on P93_24, in the assay with P94_40, with PAD, in the assay on PC15 and with PC26 was “inactive” each time. Besides, the Potency result in the assay with PC49, in the assay with SC27B, in the assay on TAB109 and with TAB113 was “inactive” in each case.
For the compound `CCCCC/C=C\C/C=C\CCCCCCCC(=O)O`, the Potency entry with N140, in the assay with P93_24, with P94_40, in the assay with PAD, in the assay with PC15 and in the assay with PC26 was “inactive” throughout. Moreover, the Potency result in the assay with PC49, with SC27B, in the assay with TAB109 and in the assay on TAB113 was “inactive” throughout.
In the case of `COC(C(=O)C(O)C(C)O)C1Cc2cc3cc(OC4CC(OC5CC(O)C(O)C(C)O5)C(O)C(C)O4)c(C)c(O)c3c(O)c2C(=O)C1OC1CC(OC2CC(OC3CC(C)(O)C(O)C(C)O3)C(O)C(C)O2)C(O)C(C)O1` (stereo not drawn), the Potency in the assay on N140 was 0.199 µM (active); with P93_24 it was 0.178 µM (active); with P94_40, 0.126 µM (active); in the assay with PAD it was 0.224 µM (active); with PC15, 0.501 µM (active); in the assay with PC26, 2.69 µM (active). Further, the Potency in the assay on SC27B is 0.178 µM (active); with TAB109, 0.158 µM (active); in the assay with TAB113 it was 0.141 µM (active). Also, the Potency entry in the assay with PC49 was “inactive”.
With `CCCCCCCC(=O)O`, the Potency entry with N140, in the assay on P93_24, with P94_40, in the assay with PAD, with PC15 and with PC26 was “inactive” each time. Moreover, the Potency result with PC49, with SC27B, in the assay on TAB109 and with TAB113 was “inactive” throughout.
Turning to `CC(Cc1ccc(O)c(O)c1)C(C)Cc1ccc(O)c(O)c1` (stereo not drawn), the Potency result in the assay with N140, in the assay with PC49, in the assay with SC27B and in the assay on TAB113 was “inactive” in each case.
Regarding `O=S(=O)(O)c1cc(O)c2c(N=Nc3ccc(Nc4ccccc4)c4c(S(=O)(=O)O)cccc34)cc(S(=O)(=O)O)cc2c1`, the Potency entry with PAD and in the assay with SC27B was “inactive” each time.
With `CN1C(=O)CN2CCc3ccccc3C2c2cc(Cl)ccc21` (stereo not drawn), the Potency entry with P94_40, in the assay with PC15 and in the assay with PC49 was “inactive” each time.
With `COc1cc(-c2ccc(-[n+]3nc(-c4ccccc4)nn3-c3ccc([N+](=O)[O-])cc3)c(OC)c2)ccc1-[n+]1nc(-c2ccccc2)nn1-c1ccc([N+](=O)[O-])cc1`, the Potency with P94_40 is 10 µM (active); with PC26, 15.1 µM (active).
For the compound `O=CCCCC=O`, the Potency entry in the assay on N140, with P94_40, in the assay with PAD, in the assay on PC15, in the assay with PC49 and in the assay on SC27B was “inactive” in each case. For the same compound, the Potency result in the assay on TAB109 and in the assay with TAB113 was “inactive” each time.
In the case of `O=C(O)c1cc(=O)c2c3nc4ccccc4oc-3cc(=O)c2[nH]1`, the Potency entry in the assay on N140, in the assay on P94_40, in the assay on PC49 and in the assay with TAB113 was “inactive” throughout.
As to `CCN(CC)CCOc1ccc(-c2nc3cc(Cl)ccc3s2)cc1`, the Potency entry with N140, in the assay on PC26, in the assay on PC49 and in the assay with SC27B was “inactive” in each case.
`Cc1c(C)c2c(c(C)c1O)CC[C@@](C)(CCC[C@@H](C)CCC[C@@H](C)CCCC(C)C)O2`: the Potency result with N140, with PAD, with PC15, in the assay with PC26, in the assay on PC49 and in the assay on SC27B was “inactive” throughout. The Potency result in the assay on TAB113 is “inactive”.
`CC[C@@]1(O)C(=O)OCc2c1cc1n(c2=O)Cc2cc3c([N+](=O)[O-])cccc3nc2-1`: the Potency was 8.91 µM (active) in the assay on N140; 7.94 µM (active) in the assay on P93_24; 5.01 µM (active) in the assay with P94_40; 5.62 µM (active) in the assay on SC27B; 3.98 µM (active) in the assay with TAB109; 5.62 µM (active) in the assay with TAB113.
Regarding `CC(=O)Oc1cc(C)c(OC(C)=O)c2ccccc12`, the Potency with P93_24 is 7.94 µM (active); with PC15 it was 4.47 µM (active); in the assay on PC26, 7.57 µM (active).
Consider `C#C[C@]1(O)CC[C@H]2[C@@H]3CCC4=CCCC[C@@H]4[C@H]3C(=C)C[C@@]21CC`, for which the Potency entry in the assay with PC15 and in the assay with PC26 was “inactive” each time.
In the case of `CC(C)N=c1cc2n(-c3ccc(Cl)cc3)c3ccccc3nc-2cc1Nc1ccc(Cl)cc1`, the Potency result in the assay with N140, with P93_24, with PAD, in the assay on PC26, in the assay on PC49 and in the assay with SC27B was “inactive” each time. Moreover, the Potency result in the assay with TAB109 and in the assay on TAB113 was “inactive” throughout.
For the compound `CCCCC(=O)O[C@]1(C(=O)CO)[C@H](C)C[C@H]2[C@@H]3CCC4=CC(=O)C=C[C@]4(C)[C@@]3(F)[C@@H](O)C[C@@]21C`, the Potency entry in the assay on P94_40, in the assay with PC49, in the assay on SC27B and in the assay on TAB113 was “inactive” in each case.
Regarding `O=C1CSC2(CCN(CCCN3c4ccccc4Sc4ccc(Cl)cc43)CC2)N1`, the Potency in the assay on P93_24 is 8.91 µM (active).
For the compound `O=C(Nc1ccc(Br)cc1)c1cc(Br)c(Br)s1`, the Potency entry with PC15 and in the assay with PC49 was “inactive” in each case.
Take `CN(C)CCCN1c2ccccc2C(C)(C)c2ccccc21`: the Potency entry in the assay on PAD and with PC49 was “inactive” in each case.
`C=CCSSSCC=C`: the Potency entry in the assay with N140, in the assay with P94_40, with PAD, in the assay on PC15, in the assay with PC26 and in the assay with PC49 was “inactive” each time. The Potency result with SC27B, with TAB109 and with TAB113 was “inactive” each time.
For `CCOc1ccc(N=Nc2ccc(N)cc2N)cc1`, the Potency result with N140, with PC15, in the assay with PC26, in the assay on PC49 and in the assay with TAB109 was “inactive” throughout.
Consider `Clc1cc(Cl)c(OCC#CI)cc1Cl`, for which the Potency was 10 µM (active) in the assay on N140; 7.94 µM (active) in the assay with P93_24; 11.2 µM (active) in the assay with P94_40; 11.2 µM (active) with PAD; 11.2 µM (active) with TAB109; 5.01 µM (active) with TAB113.
Consider `CCCCC(CC)COC(=O)CC(C(=O)OCC(CC)CCCC)S(=O)(=O)O` (stereo not drawn), for which, in the assay with PC26, the Potency result was “inactive”.
With `CCOC(=O)C1=C(C)NC(C)=C(C(=O)OCC)C1c1ccccc1C=CC(=O)OC(C)(C)C`, the Potency with N140 is 10 µM (active); with P93_24 it was 7.08 µM (active); with PC15 it was 10 µM (active); in the assay on PC26, 10.7 µM (active); with SC27B, 11.2 µM (active).
For the compound `CC(C)=O`, the Potency entry in the assay on N140, with P93_24, with PAD, in the assay with PC15, in the assay on PC26 and with PC49 was “inactive” throughout. Besides, the Potency entry with SC27B, in the assay with TAB109 and in the assay on TAB113 was “inactive” each time.
As to `NC1C2CN(c3nc4c(cc3F)c(=O)c(C(=O)O)cn4-c3ccc(F)cc3F)CC12` (stereo not drawn), the Potency result in the assay with PC26 was “inactive”.
For the compound `C=C1C(=CC=C2CCC[C@@]3(C)[C@@H]2CC[C@H]3[C@H](C)CCCC(C)C)C[C@@H](O)C[C@@H]1O`, in the assay on N140, the Potency is 14.1 µM (active). Moreover, the Potency result in the assay on PC26 is “inactive”.
For the compound `COC(=O)C1=C(C#N)NC(C)=C(C(=O)OC(C)C)C1c1cccc([N+](=O)[O-])c1` (stereo not drawn), the Potency was 7.94 µM (active) with N140; 12.6 µM (active) in the assay with P93_24; 10 µM (active) in the assay on PAD; 10 µM (active) in the assay with PC15; 13.5 µM (active) with PC26; 12.6 µM (active) in the assay on PC49. The Potency in the assay with SC27B and in the assay on TAB109 was 8.91 µM (active) throughout.
